Data taken from ChEMBL document CHEMBL3988442, “University of Dundee, Small-Polar-MMV Screening Library” (2021).
For part of these data: Potency and affinity values are given separately.

biological target: T1, Ubiquitin-activating enzyme e1, putative (Leishmania donovani (strain BPK282A1)) (UniProt E9BSI1); assay: Leishmania donovani Ubiquitin Activating Enzyme (LdE1); format: functional; parameters: scale not given: direction of the effect not stated beside the values; conditions: 30 µM
T1 sequence (whole entry): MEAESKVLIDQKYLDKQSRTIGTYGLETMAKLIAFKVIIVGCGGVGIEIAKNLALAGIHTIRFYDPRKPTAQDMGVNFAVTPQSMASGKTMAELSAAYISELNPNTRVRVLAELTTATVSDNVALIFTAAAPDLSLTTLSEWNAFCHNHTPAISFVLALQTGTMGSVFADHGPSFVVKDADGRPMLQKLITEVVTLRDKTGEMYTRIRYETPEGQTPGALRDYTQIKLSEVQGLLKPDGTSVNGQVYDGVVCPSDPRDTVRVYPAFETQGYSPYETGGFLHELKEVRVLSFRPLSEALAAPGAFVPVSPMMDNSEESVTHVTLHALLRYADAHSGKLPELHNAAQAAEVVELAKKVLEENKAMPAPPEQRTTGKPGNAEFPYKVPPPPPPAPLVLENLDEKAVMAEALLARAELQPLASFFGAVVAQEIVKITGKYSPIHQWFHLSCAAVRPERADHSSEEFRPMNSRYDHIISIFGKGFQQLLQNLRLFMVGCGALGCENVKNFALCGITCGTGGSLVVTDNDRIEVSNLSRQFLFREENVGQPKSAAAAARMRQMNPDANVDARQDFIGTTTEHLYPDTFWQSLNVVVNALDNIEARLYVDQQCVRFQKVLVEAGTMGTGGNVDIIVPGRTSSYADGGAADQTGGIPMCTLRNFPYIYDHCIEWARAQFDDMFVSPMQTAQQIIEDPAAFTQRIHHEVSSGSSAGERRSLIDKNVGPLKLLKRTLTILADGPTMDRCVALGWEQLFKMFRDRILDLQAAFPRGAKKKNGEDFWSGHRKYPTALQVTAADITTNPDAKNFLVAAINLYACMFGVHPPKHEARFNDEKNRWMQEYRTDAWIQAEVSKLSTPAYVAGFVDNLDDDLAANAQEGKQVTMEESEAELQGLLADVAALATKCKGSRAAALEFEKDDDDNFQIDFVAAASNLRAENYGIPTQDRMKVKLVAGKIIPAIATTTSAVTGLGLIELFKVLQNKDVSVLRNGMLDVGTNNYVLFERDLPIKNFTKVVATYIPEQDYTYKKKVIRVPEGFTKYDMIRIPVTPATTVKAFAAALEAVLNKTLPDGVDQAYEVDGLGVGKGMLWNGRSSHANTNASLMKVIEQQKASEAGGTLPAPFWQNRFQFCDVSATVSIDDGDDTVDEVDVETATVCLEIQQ

| SMILES | Percent Effect |
| --- | --- |
| CC(C)c1nc(C2CCCN2CC(=O)Nc2ccc(Cl)cn2)no1 (stereo not drawn) | 18.7% |
| CCN(CC1CCOC1)C(=O)Nc1ccc(-n2cncn2)nc1 (stereo not drawn) | 5.13% |
| O=C(NCc1nn(-c2ccccc2)c2c1CCC2)NC1CC1 | 2.56% |
| CC1CN(CC2CCCCC2)CCN1c1ccc2nncn2n1 (stereo not drawn) | 15.4% |
| O=C1C(NCc2nnc3n2CCCC3)CCCN1c1cccc(F)c1 (stereo not drawn) | 10.3% |
| O=C(Cc1cccnc1)N1CCC(OCc2ccccc2)CC1 | -8.11% |
| CCn1ccnc1CN1CCC(N(C)Cc2ncc(C)o2)C1 (stereo not drawn) | 13.3% |
| NC(=O)c1cc(C2CCCN(CCCOc3ccccc3)C2)n[nH]1 (stereo not drawn) | -15.4% |
| CC(NC(=O)N(C)CCCOc1ccc(F)cc1)c1nncn1C (stereo not drawn) | 8% |
| CN(Cc1noc(C2CC2)n1)C1CCN(Cc2nnc(C3CC3)o2)C1 (stereo not drawn) | 15.6% |
| CN(Cc1ccc(F)cc1)[C@@H]1CN(C(=O)c2cccs2)C[C@H]1O | 17.3% |
| CCn1ncc(Br)c1CN(C)S(=O)(=O)c1ccc(C)cc1 | 6.67% |
| Cc1cccc(C(=O)N2CCCCC2c2ccc(CN(C)C)cc2)n1 (stereo not drawn) | 18.9% |
| Cc1cccc(CN2CCc3nnc(CN4CCCC4=O)n3CC2)n1 | 14.3% |
| CC(C)c1nccn1-c1cccc(C2CCCN(C3CCCC3)C2)n1 (stereo not drawn) | 6.67% |
| Cc1ccc2cc(C(=O)NCCn3nc4ccccn4c3=O)[nH]c2c1 | 10.3% |
| Cc1csc(Nc2nccnc2C2CCCN2C(=O)C(C)C)n1 (stereo not drawn) | 14.7% |
| CC(C)(C)c1cn2nc(N3CCCC3Cn3cncn3)sc2n1 (stereo not drawn) | 17.9% |
| CCNC(=O)c1ccc(CNCc2c(C)nn(C)c2N(C)C)cc1 | 21.3% |
| CN(C)c1cc(C(=O)N2CCN(S(C)(=O)=O)CC2)ccn1 | 10.3% |

| SMILES | Percent Effect |
| --- | --- |
| Cn1ccnc1CN1CCN(Cc2noc(-c3ccccc3)n2)CC1 | 10.7% |
| COCC(C)N(C)C(=O)c1nc(S(C)(=O)=O)n2ccccc12 (stereo not drawn) | 2.56% |
| CS(=O)(=O)NCC1CCCN(C(=O)COc2ccc(F)cc2)C1 (stereo not drawn) | 10.3% |
| CCN(Cc1cccc2c1OCO2)C(=O)C(C)c1cccnc1 (stereo not drawn) | 7.79% |
| Cc1nc(CN2CCC(N(C)Cc3noc(C4CC4)n3)C2)oc1C (stereo not drawn) | 18.2% |
| COC(=O)CC(c1cnn(C)c1)c1oc(C)cc(=O)c1O (stereo not drawn) | 0% |
| Cc1cnn(CC2CCCN2C(=O)c2ccc(OC(C)C)nc2)c1 (stereo not drawn) | -2.56% |
| CN1[C@H](CN2CCCC2)C[C@@H]2CN(C(=O)Cc3cccs3)CC[C@@H]21 | 16.9% |
| CC(C)CN1CCC2(CCN(C(=O)c3ccc(F)cc3)CC2)C1=O | 19.5% |
| CC(=O)N1N=C(c2ccccc2)OC1C(=O)NCCC1=CCCCC1 (stereo not drawn) | 12% |
| CCC1CN(C(=O)c2ccc(Cl)cc2O)CCN1C(C)C (stereo not drawn) | 2.7% |
| Cn1cc(-c2nc(CN3CCc4c(ncn4C4CC4)C3)cs2)cn1 | -2.6% |
| O=C(NCCn1nc2ccccn2c1=O)c1cccc2[nH]ncc12 | 20.5% |
| COc1ncccc1CNC(=O)NCCNC(=O)c1ccco1 | 13.3% |
| Cc1cnn(CCNCc2nnc(C3CC3)o2)c1 | 26% |
| COc1ccc(S(N)(=O)=O)cc1C(=O)N(C)Cc1cc(C)on1 | 20.5% |
| O=S(=O)(CCCN1CCCC1Cn1cncn1)c1ccccc1 (stereo not drawn) | 26% |
| O=C(NCC(=O)N1CCc2ccccc2C1)c1ccoc1 | 15.6% |
| CC(=O)N1[C@H](CN(C)C)C[C@@H]2CN(C(=O)c3cccc(F)c3)CC[C@@H]21 | 9.09% |

biological target: Sialic acid-binding Ig-like lectin 9 (Homo sapiens) (UniProt Q9Y336); assay: Hs-Siglec9 ALPHAscreen SOP 20170721; parameters: scale not given: direction of the effect not stated beside the values; conditions: 10 µM
Sequence (Q9Y336 whole entry): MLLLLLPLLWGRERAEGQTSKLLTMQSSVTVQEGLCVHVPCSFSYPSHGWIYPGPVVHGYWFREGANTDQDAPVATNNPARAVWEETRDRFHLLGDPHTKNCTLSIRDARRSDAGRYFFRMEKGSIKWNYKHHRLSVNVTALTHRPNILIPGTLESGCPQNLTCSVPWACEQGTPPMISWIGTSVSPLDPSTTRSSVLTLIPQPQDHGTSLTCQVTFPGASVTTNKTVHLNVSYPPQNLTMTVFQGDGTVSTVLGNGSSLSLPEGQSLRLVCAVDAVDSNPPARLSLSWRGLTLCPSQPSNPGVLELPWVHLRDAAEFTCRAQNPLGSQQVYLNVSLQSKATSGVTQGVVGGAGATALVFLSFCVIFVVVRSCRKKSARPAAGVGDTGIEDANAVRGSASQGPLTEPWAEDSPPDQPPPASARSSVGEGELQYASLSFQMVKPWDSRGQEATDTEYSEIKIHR

| SMILES | Percent Effect |
| --- | --- |
| CC(C)c1nc(C2CCCN2CC(=O)Nc2ccc(Cl)cn2)no1 (stereo not drawn) | 16.2% |
| CCN(CC1CCOC1)C(=O)Nc1ccc(-n2cncn2)nc1 (stereo not drawn) | -0.956% |
| O=C(NCc1nn(-c2ccccc2)c2c1CCC2)NC1CC1 | 9.31% |
| CC1CN(CC2CCCCC2)CCN1c1ccc2nncn2n1 (stereo not drawn) | -7.37% |
| O=C1C(NCc2nnc3n2CCCC3)CCCN1c1cccc(F)c1 (stereo not drawn) | -12.3% |
| O=C(Cc1cccnc1)N1CCC(OCc2ccccc2)CC1 | 3% |
| CCn1ccnc1CN1CCC(N(C)Cc2ncc(C)o2)C1 (stereo not drawn) | -7.04% |
| NC(=O)c1cc(C2CCCN(CCCOc3ccccc3)C2)n[nH]1 (stereo not drawn) | 18.7% |
| CC(NC(=O)N(C)CCCOc1ccc(F)cc1)c1nncn1C (stereo not drawn) | -3.38% |
| CN(Cc1noc(C2CC2)n1)C1CCN(Cc2nnc(C3CC3)o2)C1 (stereo not drawn) | -1.39% |
| CN(Cc1ccc(F)cc1)[C@@H]1CN(C(=O)c2cccs2)C[C@H]1O | -0.715% |
| CCn1ncc(Br)c1CN(C)S(=O)(=O)c1ccc(C)cc1 | -0.565% |
| Cc1cccc(C(=O)N2CCCCC2c2ccc(CN(C)C)cc2)n1 (stereo not drawn) | 3.59% |
| Cc1cccc(CN2CCc3nnc(CN4CCCC4=O)n3CC2)n1 | 1.97% |
| CC(C)c1nccn1-c1cccc(C2CCCN(C3CCCC3)C2)n1 (stereo not drawn) | 3.65% |
| Cc1ccc2cc(C(=O)NCCn3nc4ccccn4c3=O)[nH]c2c1 | -11.1% |
| Cc1csc(Nc2nccnc2C2CCCN2C(=O)C(C)C)n1 (stereo not drawn) | -6.58% |
| CC(C)(C)c1cn2nc(N3CCCC3Cn3cncn3)sc2n1 (stereo not drawn) | -6.25% |
| CCNC(=O)c1ccc(CNCc2c(C)nn(C)c2N(C)C)cc1 | 1.18% |
| CN(C)c1cc(C(=O)N2CCN(S(C)(=O)=O)CC2)ccn1 | -9.31% |

| SMILES | Percent Effect |
| --- | --- |
| Cn1ccnc1CN1CCN(Cc2noc(-c3ccccc3)n2)CC1 | -0.35% |
| COCC(C)N(C)C(=O)c1nc(S(C)(=O)=O)n2ccccc12 (stereo not drawn) | -5.8% |
| CS(=O)(=O)NCC1CCCN(C(=O)COc2ccc(F)cc2)C1 (stereo not drawn) | -7.96% |
| CCN(Cc1cccc2c1OCO2)C(=O)C(C)c1cccnc1 (stereo not drawn) | 4.03% |
| Cc1nc(CN2CCC(N(C)Cc3noc(C4CC4)n3)C2)oc1C (stereo not drawn) | 0.312% |
| COC(=O)CC(c1cnn(C)c1)c1oc(C)cc(=O)c1O (stereo not drawn) | 0.282% |
| Cc1cnn(CC2CCCN2C(=O)c2ccc(OC(C)C)nc2)c1 (stereo not drawn) | 12.5% |
| CN1[C@H](CN2CCCC2)C[C@@H]2CN(C(=O)Cc3cccs3)CC[C@@H]21 | -1.33% |
| CC(C)CN1CCC2(CCN(C(=O)c3ccc(F)cc3)CC2)C1=O | 0.691% |
| CC(=O)N1N=C(c2ccccc2)OC1C(=O)NCCC1=CCCCC1 (stereo not drawn) | -5.04% |
| CCC1CN(C(=O)c2ccc(Cl)cc2O)CCN1C(C)C (stereo not drawn) | 8.13% |
| Cn1cc(-c2nc(CN3CCc4c(ncn4C4CC4)C3)cs2)cn1 | 12.4% |
| O=C(NCCn1nc2ccccn2c1=O)c1cccc2[nH]ncc12 | -7.98% |
| COc1ncccc1CNC(=O)NCCNC(=O)c1ccco1 | -3.85% |
| Cc1cnn(CCNCc2nnc(C3CC3)o2)c1 | -7.5% |
| COc1ccc(S(N)(=O)=O)cc1C(=O)N(C)Cc1cc(C)on1 | -20.8% |
| O=S(=O)(CCCN1CCCC1Cn1cncn1)c1ccccc1 (stereo not drawn) | -0.0999% |
| O=C(NCC(=O)N1CCc2ccccc2C1)c1ccoc1 | -3.75% |
| CC(=O)N1[C@H](CN(C)C)C[C@@H]2CN(C(=O)c3cccc(F)c3)CC[C@@H]21 | -5.21% |
